Laboratory results: PubChem BioAssay AID1224864 (Chung Lab, Department of Pediatrics, Emory University, 2016)
The whole screen tested about 2,000 compounds, of which about 20 (1%) were called active. The sample holds actives, similar compounds and a random draw of the others, so the mix is not that of the screen. How the calls were made is not given here.

biological target: Cystic fibrosis transmembrane conductance regulator (Homo sapiens) (UniProt P13569); experiment: correctors of F508del-CFTR surface localization, primary screen, imaging, HeLa, high-content microscopy, immunofluorescence (AID 1224864); conditions: PM immunofluorescence imaging, 24 h, at 10 µM, stronger effect = higher value; total CFTR intensity: measured here: total cellular F508del-CFTR signal unless noted;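 further: HeLa cells stably expressing F508del-CFTR stained with 3G11 antibody against NBD1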;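 on plasma membrane CFTR intensity: mean immunofluorescence in a thin cell-margin band taken as plasma membrane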
Sequence (P13569 whole entry, looked up, stated change not applied): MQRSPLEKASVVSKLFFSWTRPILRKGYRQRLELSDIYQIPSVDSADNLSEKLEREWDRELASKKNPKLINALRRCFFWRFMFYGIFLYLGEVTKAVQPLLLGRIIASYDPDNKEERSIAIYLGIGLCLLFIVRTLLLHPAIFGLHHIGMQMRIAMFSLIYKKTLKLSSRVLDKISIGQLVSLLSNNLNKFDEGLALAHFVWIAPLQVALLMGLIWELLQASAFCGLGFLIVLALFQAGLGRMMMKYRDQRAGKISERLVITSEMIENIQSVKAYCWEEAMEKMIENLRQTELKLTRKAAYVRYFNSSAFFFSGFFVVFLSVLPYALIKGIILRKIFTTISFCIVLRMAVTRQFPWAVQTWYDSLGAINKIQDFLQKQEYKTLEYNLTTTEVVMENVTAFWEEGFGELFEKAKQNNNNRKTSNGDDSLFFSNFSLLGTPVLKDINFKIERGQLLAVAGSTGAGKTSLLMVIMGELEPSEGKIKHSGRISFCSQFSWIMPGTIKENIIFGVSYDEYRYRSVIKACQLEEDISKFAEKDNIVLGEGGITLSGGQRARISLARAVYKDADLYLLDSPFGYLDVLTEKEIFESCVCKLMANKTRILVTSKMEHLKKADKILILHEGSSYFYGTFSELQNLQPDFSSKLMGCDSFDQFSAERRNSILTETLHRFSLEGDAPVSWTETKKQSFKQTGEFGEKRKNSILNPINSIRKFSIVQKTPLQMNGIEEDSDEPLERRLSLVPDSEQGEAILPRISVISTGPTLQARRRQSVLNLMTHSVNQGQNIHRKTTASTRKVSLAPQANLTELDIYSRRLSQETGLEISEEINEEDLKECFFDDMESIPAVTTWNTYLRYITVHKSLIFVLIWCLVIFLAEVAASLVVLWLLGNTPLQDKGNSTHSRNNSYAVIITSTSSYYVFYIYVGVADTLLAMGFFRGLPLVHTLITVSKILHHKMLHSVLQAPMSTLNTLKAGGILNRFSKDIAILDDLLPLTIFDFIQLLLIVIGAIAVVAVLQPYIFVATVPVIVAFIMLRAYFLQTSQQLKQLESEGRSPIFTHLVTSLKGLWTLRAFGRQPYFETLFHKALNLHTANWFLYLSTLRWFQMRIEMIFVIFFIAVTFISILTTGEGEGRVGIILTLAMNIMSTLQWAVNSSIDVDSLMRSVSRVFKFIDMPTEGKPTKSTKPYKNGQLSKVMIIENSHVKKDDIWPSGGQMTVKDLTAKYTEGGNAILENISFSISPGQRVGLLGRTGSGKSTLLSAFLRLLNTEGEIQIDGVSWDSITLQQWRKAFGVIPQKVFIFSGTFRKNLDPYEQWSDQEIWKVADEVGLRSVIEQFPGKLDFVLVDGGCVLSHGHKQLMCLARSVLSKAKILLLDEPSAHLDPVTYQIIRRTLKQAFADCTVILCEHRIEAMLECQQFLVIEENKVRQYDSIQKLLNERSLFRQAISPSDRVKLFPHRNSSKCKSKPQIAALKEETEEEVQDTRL

Structure (SMILES)	plasma membrane CFTR intensity	total CFTR intensity
CC(C)[C@@]1(NC(=O)[C@@H]2C[C@@H]3c4cccc5[nH]cc(c45)C[C@H]3N(C)C2)O[C@@]2(O)[C@@H]3CCCN3C(=O)[C@H](Cc3ccccc3)N2C1=O	50% (inactive)	49%
C[C@@]1(CO)[C@H](O)CC[C@@]2(C)[C@H]1CC[C@H]1C[C@@H]3C[C@@]12CC[C@]3(O)CO	75% (inactive)	83%
CN1CCN(CCCN2c3ccccc3Sc3ccc(Cl)cc32)CC1	57% (inactive)	48%
CC12CC[C@H]3[C@@H](CCC4(O)C[C@H](O)CCC34/C=N/NC(=O)Cc3ccccc3)C1(O)CCC2C1=CC(=O)OC1 (stereo not given in full)	87% [relative to vehicle wells set at 100] (inactive)	88% [measured here: total cellular F508del-CFTR signal, relative to vehicle wells set at 100]
Clc1ccc(C2NCCc3nc[nH]c32)cc1 (stereo not given)	79% [relative to vehicle wells set at 100] (inactive)	78% [measured here: total cellular F508del-CFTR signal, relative to vehicle wells set at 100]
CC[C@@H](CO)NC(=O)[C@@H]1C=C2c3cccc4c3c(cn4C)C[C@H]2N(C)C1	78% (inactive)	76%
CC(C)[C@H]1C(=O)N2CCC[C@H]2[C@]2(O)O[C@](NC(=O)[C@@H]3C=C4c5cccc6[nH]cc(c56)C[C@H]4N(C)C3)(C(C)C)C(=O)N12	106% [relative to vehicle wells set at 100] (active)	139% [measured here: total cellular F508del-CFTR signal, relative to vehicle wells set at 100]
COP(=O)(OC)C(O)C(Cl)(Cl)Cl (stereo not given)	96% (inactive)	100%
CC(C)C(=O)Nc1ccc(S(=O)(=O)N2CC3CC(C2)c2cccc(=O)n2C3)cc1 (stereo not given)	92% (inactive)	96%
CC(C)C[C@H]1C(=O)N2CCCC2[C@]2(O)O[C@](NC(=O)[C@@H]3C=C4c5cccc6[nH]cc(c56)CC4N(C)C3)(C(C)C)C(=O)N12 (stereo not given in full)	123% [relative to vehicle wells set at 100] (active)	142% [measured here: total cellular F508del-CFTR signal, relative to vehicle wells set at 100]
